The values that follow come from PubChem BioAssay (NCATS).

The nature of assay [1]: Cell Viability - Mesenchymal (AID 546).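 Note: cells exposed to compound for 40 hours before reading; 0% = DMSO only and -100% = 100 µM tamoxifen.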 Particulars: mesenchymal cells viability, qHTS; activity change, negative = cytotoxicity: at 91.7 µM (top of the series). Put shortly:
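CellTiter-Glo luminescence (intracellular ATP, 20 min room temperature) after 40 hr compound exposure at 37 °C of 1000 glomerulus-derived human kidney mesenchymal cells/well; AC50 values obtained by fitting qHTS concentration-response data to the Hill equation.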

Assay [2] is described as follows: Cellular Toxicity (caspase-3) HUV-EC-C (AID 656).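 Note: 0% = DMSO basal and 100% = 100 µM tamoxifen.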 The method, boiled down:
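Concentration-dependent caspase 3/7 induction was assessed in HUV-EC-C cells exposed for 16 hours. Data scaled between DMSO and tamoxifen (100 uM) controls.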

Assay [3] is described as follows: Cellular Toxicity (caspase-3) SHSY5Y (AID 657). Put shortly: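 Readout: caspase-cleaved peptide-aminoluciferin substrate driving luciferase light in SH-SY5Y neuroblastoma cells after 16 h treatment. Response normalized to DMSO and 10 uM staurosporine controls.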
Assay [4] in a line: Cellular Toxicity (caspase-3) BJ (AID 658).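 Note: 0% = DMSO basal and 100% = 10 µM staurosporine.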 The method, boiled down:
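Caspase-Glo 3/7 luminescence, read 1 hr after reagent at room temperature, in normal BJ fibroblasts exposed 16 hours at 37 °C. AC50 values from Hill-equation concentration-response, scaled between DMSO basal and 10 uM staurosporine as 100%.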

The nature of assay [5]: Cellular Toxicity (caspase-3) MRC-5 (AID 659).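 Note: 0% = DMSO basal and 100% = 10 µM staurosporine.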 The following applies: Potency: caspase-3 activation. The method, boiled down:
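Luminescent Caspase-Glo 3/7 read-out (1 h, room temperature) after a 16 h, 37 °C compound exposure of MRC-5 lung fibroblasts at 1500 cells/well. Concentration-response AC50 from Hill equation; 0% DMSO, 100% 10 uM staurosporine.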

A short description of assay [6]: Cellular Toxicity (caspase-3) Mesangial (AID 660).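 Note: combined caspase 3 and 7 activity read by Caspase-Glo luminescence; cells exposed to compound for 16 h before the caspase read.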 The method, boiled down: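 AC50 values come from Hill-equation fits of caspase 3/7 activation, measured as Caspase-Glo luminescence in human glomerular mesangial cells exposed to compound for 16 h at 37 °C; 100% set by 100 uM tamoxifen.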
The nature of assay [7]: Cellular Toxicity (caspase-3) SK-N-SH (AID 661).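 Note: 0% = DMSO basal and 100% = 10 µM staurosporine.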 Put shortly:
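Apoptosis readout in SK-N-SH neuroblastoma: Caspase-Glo 3/7 luminescence following 16 hr treatment in complete culture medium. Normalization used DMSO and 10 uM staurosporine controls.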

Assay [8] can be described thus: Cellular Toxicity (caspase-3) H-4-II-E (AID 663).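 Note: cells exposed to compound for 16 hr before readout; 0% = DMSO basal and 100% = 100 µM tamoxifen.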 The following applies: Potency: caspase-3 activation. The method, boiled down:
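Caspase 3/7 activation measured by luminescent aminoluciferin substrate cleavage after 16 hr compound treatment of H-4-II-E cells in complete medium. Increase normalized between DMSO (basal) and 100 uM tamoxifen (100%); Hill-equation AC50 from concentration-response.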

A short description of assay [9]: Cellular Toxicity (caspase-3) Hek293 (AID 664).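 Note: cells exposed to compound for 16 h at 37 °C before readout.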 Put shortly: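 Apoptosis readout: Caspase-Glo 3/7 signal in human HEK293 cells following 16-hour compound incubation. Responses scaled between DMSO baseline and 100 uM tamoxifen.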
Assay [10] can be described thus: Cellular Toxicity (caspase-3) N2a (AID 665).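 Note: compound exposure lasted 16 h at 37 °C before readout.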 The following applies: Potency: caspase-3 activation. Put shortly:
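Concentration-response qHTS: compound-induced caspase-3/7 luminescence in N2a cells (16 h, 37 °C), relative to DMSO and 10 uM staurosporine controls; AC50 obtained using the standard Hill equation.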

A short description of assay [11]: Cellular Toxicity (caspase-3) NIH 3T3 (AID 666).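 For caspase-3 activation: 0% = DMSO basal and 100% = 100 µM tamoxifen stimulation.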 Note: potency is the fitted concentration of half-maximal effect. The method, boiled down:
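Activity: caspase-3/7 induction, NIH 3T3 cells, 16 hr treatment at 37°C, luminescent Caspase-Glo detection; AC50 via Hill equation.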

A short description of assay [12]: Confirmation and Secondary Assay for Modulators of Hemoglobin Beta Chain Splicing at IVS2 654 locus (AID 910).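 Note: HeLa cells stably carrying EGFP split by mutant beta-globin IVS2-654 intron; per-well total GFP intensity by laser scanning cytometry after 2-day treatment; % of control where 0% means no effect.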 Put shortly: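 Readout: per-well total peak green fluorescence (488 nm ex, 500–520 nm em) from objects 5–250 µm, reflecting correct splicing of an EGFP-654 reporter. Compounds were applied for 2 days at 37 °C to overnight-plated HeLa EGFP-654 cells; controls were DMSO and 500 nM IVS2-654 PNA.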

For assay [13], the target named is Guanine nucleotide-binding protein G(i) subunit alpha-1 (Homo sapiens) (UniProt P63096). Nature of the assay: qHTS Assay for Inhibitors of RGS12 GoLoco Motif Activity (Green Fluorophore) (AID 879).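 Note: 0% = labeled peptide with Gαi1 and full inhibition = labeled peptide alone without protein; negative values mean loss of peptide binding seen as reduced polarization.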 Put shortly:
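A drop in FITC polarization marked displacement of the FITC-tagged RGS12 GoLoco peptide (10 nM) from Gαi1 (50 nM). Compounds were incubated 10 min at room temperature in Tris pH 7.5 buffer containing 150 mM NaCl, 0.1 mM GDP and 0.05% NP40; unlabeled peptide titration served as control.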

Assay [14] deals with Cytochrome P450 3A4 (Homo sapiens) (UniProt P08684). Nature of the assay: qHTS Assay for Inhibitors and Substrates of Cytochrome P450 3A4 (AID 884). For activity change, negative = inhibition: % is set by controls: 0 for no effect and ±100 for the full control effect. Note: nearly all actives have a fitted effect of over 50% in size. Note: potency is the fitted concentration of half-maximal effect. Put shortly: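 Luminescent readout of luciferin produced by CYP3A4 (20 nM) dealkylation of Luciferin-PPXE, 25 uM (its KM). NADPH-driven reaction ran 60 min at RT after 10 min compound preincubation; data scaled to 57 uM ketoconazole as 100% inhibition.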
Sequence of Cytochrome P450 3A4 (Homo sapiens) (P08684 whole entry, looked up): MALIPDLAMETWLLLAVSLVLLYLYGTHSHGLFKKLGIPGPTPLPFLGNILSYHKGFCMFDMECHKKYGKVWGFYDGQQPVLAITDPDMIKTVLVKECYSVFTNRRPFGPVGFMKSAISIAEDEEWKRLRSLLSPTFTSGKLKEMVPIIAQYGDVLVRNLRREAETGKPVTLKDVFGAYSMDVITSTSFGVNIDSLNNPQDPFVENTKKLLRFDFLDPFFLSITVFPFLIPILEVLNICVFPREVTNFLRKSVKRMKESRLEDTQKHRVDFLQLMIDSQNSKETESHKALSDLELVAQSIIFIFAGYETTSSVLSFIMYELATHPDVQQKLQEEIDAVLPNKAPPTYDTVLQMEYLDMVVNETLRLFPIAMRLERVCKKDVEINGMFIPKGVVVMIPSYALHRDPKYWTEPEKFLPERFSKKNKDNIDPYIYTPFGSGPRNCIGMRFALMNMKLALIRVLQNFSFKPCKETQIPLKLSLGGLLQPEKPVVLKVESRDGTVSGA

The target in assay [15] is Cytochrome P450 2D6 (Homo sapiens) (UniProt P10635). Put plainly: qHTS Assay for Inhibitors and Substrates of Cytochrome P450 2D6 (AID 891).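 For activity change, negative = inhibition: luciferin methyl ether substrate demethylated by CYP2D6 with NADPH regeneration; % is set by controls: 0 for no effect and ±100 for the full control effect.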 Note: nearly all actives have a fitted effect of over 60% in size. Note: potency is the fitted concentration of half-maximal effect. The method, boiled down:
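Luminescent read-out of luciferin formed by 5 nM human CYP2D6 demethylating 30 uM Luciferin-ME EGE (Km level) over 60 min at room temperature after NADPH regeneration addition. Data normalized to full inhibition by 1.43 uM quinidine.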

Assay [16] concerns the target Cytochrome P450 2C19 (Homo sapiens) (UniProt P33261). Put plainly: qHTS Assay for Inhibitors and Substrates of Cytochrome P450 2C19 (AID 899). Note: % is set by controls: 0 for no effect and ±100 for the full control effect; nearly all actives have a fitted effect of over 60% in size. Put shortly:
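5nM enzyme + 10uM Luciferin-H EGE (=KM), 50mM KPO4; cpd pin-transferred, 10 min 37C; NADPH regen, 60 min 37C; stopped w/ luciferin detection reagent, 20 min; luminescence. Normalized to 57uM ketoconazole (AC100).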

Assay [17] deals with 3',5'-cyclic-AMP phosphodiesterase 4B (Homo sapiens) (UniProt Q07343). Put plainly: qHTS Assay for Inhibitors of PDE-IV (AID 607; active = well fitted activation curve with a large enough effect in the main read-out, with a control signal flat, not every such curve was filed as active; note: % of control where 0% means no effect). The method, boiled down: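 HEK293 ACTOne cells with CNG channel (1000/well), endogenous PDE4; membrane potential dye, compounds up to 22.9 uM final. Fluorescence Ex 535/Em 590; RO 20-1724 (100 uM final) as reference.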
Sequence of 3',5'-cyclic-AMP phosphodiesterase 4B (Homo sapiens) (Q07343 whole entry, looked up): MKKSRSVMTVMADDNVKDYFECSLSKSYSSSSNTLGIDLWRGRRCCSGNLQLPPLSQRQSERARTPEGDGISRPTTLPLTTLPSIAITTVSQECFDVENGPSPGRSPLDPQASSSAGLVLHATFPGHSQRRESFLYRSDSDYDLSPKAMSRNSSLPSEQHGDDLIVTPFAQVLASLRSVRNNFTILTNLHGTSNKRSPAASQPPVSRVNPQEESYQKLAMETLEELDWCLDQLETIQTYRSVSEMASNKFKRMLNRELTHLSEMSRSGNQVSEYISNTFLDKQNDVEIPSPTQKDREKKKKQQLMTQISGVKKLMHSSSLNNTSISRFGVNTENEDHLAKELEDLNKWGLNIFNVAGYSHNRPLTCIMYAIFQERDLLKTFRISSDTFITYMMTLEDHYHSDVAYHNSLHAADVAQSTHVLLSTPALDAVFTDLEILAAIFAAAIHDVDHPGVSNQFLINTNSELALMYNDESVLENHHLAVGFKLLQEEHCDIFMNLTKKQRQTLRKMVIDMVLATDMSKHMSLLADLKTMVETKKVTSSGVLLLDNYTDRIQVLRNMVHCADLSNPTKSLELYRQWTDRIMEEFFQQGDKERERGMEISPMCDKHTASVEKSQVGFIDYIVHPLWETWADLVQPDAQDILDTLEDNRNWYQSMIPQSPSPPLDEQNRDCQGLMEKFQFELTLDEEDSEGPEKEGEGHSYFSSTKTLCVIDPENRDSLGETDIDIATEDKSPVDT
Assay [18] is described as follows: qHTS Assay for Identification of Small Molecule Antagonists for NFkB Signaling Pathway (AID 895; active = well fitted inhibition curve with a large enough effect in the signal ratio, with a control signal flat, not every such curve was filed as active; the % refers to the signal ratio; note: % is set by controls: 0 for no effect and ±100 for the full control effect). The method, boiled down:
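Beta-lactamase reporter read-out (460 and 530 nm emission ratio, 405 nm excitation, 2 hrs substrate loading RT) after 5 hr stimulation with 10 pM TNF alpha in compound-treated NFkB-bla ME-180 cells in low-serum medium.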

Assay [19] concerns the target Cytochrome P450 2C9 (Homo sapiens) (UniProt P11712). Put plainly: qHTS Assay for Inhibitors and Substrates of Cytochrome P450 2C9 (AID 883). Note: % is set by controls: 0 for no effect and ±100 for the full control effect; nearly all actives have a fitted effect of over 60% in size. The method, boiled down:
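Inhibition of CYP2C9 is scored as loss of luminescence, with 57uM sulphaphenazole defining 100% inhibition. Substrate Luciferin-H is used at 100uM, equal to its KM; enzyme at 10nM in 25mM KPO4, 60 min at 37C with NADPH regeneration.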

Assay [20] in a line: qHTS Assay for Identification of Small Molecule Agonists for Hypoxia Response Element Signaling Pathway (AID 914; active = well fitted activation curve with a large enough effect in the signal ratio, with a control signal flat, not every such curve was filed as active; the % refers to the signal ratio; note: % of control where 0% means no effect). Particulars: ME-180 (cervical carcinoma) HRE-bla reporter, beta-lactamase ratio, CoCl2, 17 h; active compounds read high. The method, boiled down:
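HRE-bla ME-180 cells, overnight plating in Opti-MEM with 0.5% dialyzed FBS; cpd titration + EC50 CoCl2, 17 h, 37 degrees Celsius; CCF4 2.5 h RT; 460/530 nm ratio; AC50.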

Each structure is given as a SMILES string. Where “and” joins values, the source holds several entries; their conditions need not be identical. Equal values may be shown once. Values without a mark were called inactive. Inconclusive results are not listed. Calls of active or inactive are those of the source. Unless noted, calls come from the whole dose curve; as a rule, active = well fitted curve in the direction sought with a large enough effect; inconclusive = small, poorly fitted or top-dose-only effect, or another doubt; inactive = no such curve, though single readings can be large; an effect the other way counts as inactive or inconclusive.

Sequence of Guanine nucleotide-binding protein G(i) subunit alpha-1 (Homo sapiens) (P63096 whole entry, looked up): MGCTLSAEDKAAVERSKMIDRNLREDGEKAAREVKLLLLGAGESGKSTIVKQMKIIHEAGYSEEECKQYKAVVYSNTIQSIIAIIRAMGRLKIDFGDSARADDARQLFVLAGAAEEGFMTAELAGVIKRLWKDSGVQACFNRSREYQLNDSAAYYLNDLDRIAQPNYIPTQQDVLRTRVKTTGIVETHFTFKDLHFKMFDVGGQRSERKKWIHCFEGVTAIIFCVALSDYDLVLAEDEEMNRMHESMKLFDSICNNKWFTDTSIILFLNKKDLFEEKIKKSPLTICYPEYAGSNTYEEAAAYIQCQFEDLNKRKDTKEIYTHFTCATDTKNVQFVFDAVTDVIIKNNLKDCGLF
Sequence of Cytochrome P450 2D6 (Homo sapiens) (P10635 whole entry, looked up): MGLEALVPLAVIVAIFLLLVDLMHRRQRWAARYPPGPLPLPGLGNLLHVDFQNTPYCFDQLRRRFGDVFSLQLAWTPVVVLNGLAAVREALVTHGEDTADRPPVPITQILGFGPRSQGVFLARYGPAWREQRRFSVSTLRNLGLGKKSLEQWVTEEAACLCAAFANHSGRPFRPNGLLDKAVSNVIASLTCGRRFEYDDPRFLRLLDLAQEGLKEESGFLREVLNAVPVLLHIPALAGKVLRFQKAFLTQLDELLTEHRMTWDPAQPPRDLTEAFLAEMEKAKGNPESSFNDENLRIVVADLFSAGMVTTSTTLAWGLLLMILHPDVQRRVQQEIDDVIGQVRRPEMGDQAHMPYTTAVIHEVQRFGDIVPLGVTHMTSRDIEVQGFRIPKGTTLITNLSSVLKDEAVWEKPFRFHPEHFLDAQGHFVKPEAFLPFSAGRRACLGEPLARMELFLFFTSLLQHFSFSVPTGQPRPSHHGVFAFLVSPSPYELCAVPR
Sequence of Cytochrome P450 2C9 (Homo sapiens) (P11712 whole entry, looked up): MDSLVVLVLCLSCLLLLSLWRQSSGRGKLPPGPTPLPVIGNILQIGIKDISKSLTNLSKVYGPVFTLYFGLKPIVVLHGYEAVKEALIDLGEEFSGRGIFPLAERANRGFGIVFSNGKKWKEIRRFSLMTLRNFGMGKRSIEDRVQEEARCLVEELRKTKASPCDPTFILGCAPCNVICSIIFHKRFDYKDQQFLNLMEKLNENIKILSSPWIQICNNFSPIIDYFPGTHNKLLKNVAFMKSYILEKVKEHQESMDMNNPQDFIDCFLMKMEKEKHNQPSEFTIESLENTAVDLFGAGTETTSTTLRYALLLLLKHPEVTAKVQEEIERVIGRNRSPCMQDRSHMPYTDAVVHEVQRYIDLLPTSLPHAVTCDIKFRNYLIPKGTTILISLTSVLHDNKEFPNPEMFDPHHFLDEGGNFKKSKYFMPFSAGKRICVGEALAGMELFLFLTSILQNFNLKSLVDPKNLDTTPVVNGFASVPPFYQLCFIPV
Sequence of Cytochrome P450 2C19 (Homo sapiens) (P33261 whole entry, looked up): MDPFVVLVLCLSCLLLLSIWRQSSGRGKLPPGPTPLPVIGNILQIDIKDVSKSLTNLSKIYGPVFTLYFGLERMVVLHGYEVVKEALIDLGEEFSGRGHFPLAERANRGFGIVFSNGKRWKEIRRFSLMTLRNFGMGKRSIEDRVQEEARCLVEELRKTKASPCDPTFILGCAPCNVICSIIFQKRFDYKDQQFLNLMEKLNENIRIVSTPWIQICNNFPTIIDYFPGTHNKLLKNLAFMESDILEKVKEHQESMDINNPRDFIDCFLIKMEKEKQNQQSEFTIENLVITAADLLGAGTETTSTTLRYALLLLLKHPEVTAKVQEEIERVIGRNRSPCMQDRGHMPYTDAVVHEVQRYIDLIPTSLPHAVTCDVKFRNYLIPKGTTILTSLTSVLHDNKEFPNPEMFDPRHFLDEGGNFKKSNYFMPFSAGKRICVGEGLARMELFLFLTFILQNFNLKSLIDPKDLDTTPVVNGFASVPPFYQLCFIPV

For the molecule `CC/C(=C(/CC)c1ccc(O)cc1)c1ccc(O)cc1`, the activity change, negative = cytotoxicity in assay [1] is -3%. Further, the call in [2], in assay [4], in assay [6], in [9] and in assay [12] was inactive. Moreover, the Potency result in assay [3], in [5], in assay [7], in assay [8], in [10] and in assay [11] was “inactive” throughout.
As to `COc1cc(-c2ccc(=O)[nH]n2)ccc1OC(F)F`, in assay [13], the result was inactive. Further, the Potency entry in [14], in [15] and in assay [16] was “inactive” in each case.
On to `O=C1CCC(c2ccc(-n3ccnc3)cc2)=NN1`, for which the molecule was classed as inactive in assay [17] and in assay [13]. Also, the Potency is 1.58 µM (active) in assay [14] and 2.51 µM (active) in [15].
Turning to `CC(C)NC[C@@H](O)COc1cccc2ccccc12`, the call in assay [17], in assay [13] and in assay [12] was inactive. In addition, the Potency entry in assay [14] is “inactive”.
Take `CN1CCC(=C2c3ccccc3Sc3ccccc32)CC1`: the result in assay [17] and in [12] was inactive. The Potency result in assay [14] was “inactive”. Also, the Potency in assay [15] is 3.98 µM (active).
Regarding `CCCCOc1ccc(OCCCN2CCOCC2)cc1`, the molecule was classed as inactive in [17] and in assay [12].
`CC(C)(Oc1ccc(Cl)cc1)C(=O)O`: the result in assay [17] and in assay [12] was inactive.
Turning to `CN(C)CC/C=C1\c2ccccc2Sc2ccc(Cl)cc21`, the molecule was classed as inactive in [17] and in assay [12]. Besides, the Potency in assay [15] is 2.51 µM (active).
As to `CCN1CCC[C@H]1CNC(=O)c1c(OC)ccc(Br)c1OC`, in assay [17], the result was inactive. Besides, the Potency in assay [15] was 0.199 µM (active).
With `O=C(CCCN1CCC(O)(c2ccc(Br)cc2)CC1)c1ccc(F)cc1`, in assay [17], the molecule was classed as inactive. Further, the Potency result in assay [14] was “inactive”. Also, in assay [15], the Potency was 3.98 µM (active).
Regarding `CN(C(=O)CN(CCO)CC(=O)N(C)C(C)(C)Cc1ccccc1)C(C)(C)Cc1ccccc1`, the result in assay [17] and in [12] was inactive. In addition, the Potency in [15] is 3.16 µM (active).
Turning to `O=C1c2ccccc2C(=O)C1c1ccccc1`, the outcome in assay [17] and in assay [12] was inactive.
Take `O=C(O)c1cc2cc(Cc3cccnc3)ccc2o1`: the outcome in assay [17], in assay [13] and in [12] was inactive. In addition, the Potency entry in [14] was “inactive”.
On to `CC(=O)N(O)CCCCCNC(=O)CCC(=O)N(O)CCCCCNC(=O)CCC(=O)N(O)CCCCCN`, for which the result in assay [17] and in [12] was inactive. In addition, in [14], the Potency result is “inactive”.
Consider `CN1CCC[C@@H]1c1cccnc1`, for which, in assay [13], the molecule was classed as inactive.
For `CCN(CC)C(=O)N1CCN(C)CC1`, the call in [17] and in [12] was inactive. Besides, the Potency result in assay [14] is “inactive”.
For `N[C@@H](Cc1cnc[nH]1)C(=O)O`, the molecule was classed as inactive in assay [17] and in assay [13]. The Potency result in [18] is “inactive”.
`Oc1c(I)cc(Cl)c2cccnc12`: the molecule was called inactive in assay [2], in assay [4], in assay [6], in assay [9] and in [12]. Further, the Potency result in [3], in assay [5], in [7], in assay [8] and in assay [10] was “inactive” throughout. Besides, the Potency in assay [11] was 12.6 µM (active).
Take `CNCCC=C1c2ccccc2CCc2ccccc21`: the call in assay [17], in [13] and in assay [12] was inactive. The activity change, negative = inhibition in [19] is -6.44% [at 11.4 µM]. In addition, in assay [15], the Potency was 3.16 µM (active).
On to `OC(CCN1CCCCC1)(c1ccccc1)c1ccccc1`, for which the result in assay [17] and in [12] was inactive. The Potency in assay [15] is 5.01 µM (active) and 1.26 µM (active).
In the case of `Cc1ccnc(NS(=O)(=O)c2ccc(N)cc2)n1`, the result in assay [17] and in assay [12] was inactive. Further, the Potency entry in assay [19] and in assay [14] was “inactive” each time.
Regarding `CN1CCN(C(c2ccccc2)c2ccccc2)CC1`, the molecule was called inactive in assay [17] and in assay [12]. Further, in assay [14], the Potency result was “inactive”.
`Cc1c(N(C)CS(=O)(=O)O)c(=O)n(-c2ccccc2)n1C`: the molecule was called inactive in [17] and in assay [12]. Besides, the Potency entry in assay [14] was “inactive”. Moreover, the activation in [20] was -4.84%.
